Results as given in the supplement of paper PMC10981050.
Several values for one entry are separate records, joined by “and”; a condition that tells them apart may be missing. Equal values may be shown once. Where a name gives a salt, the structure may show the parent alone.

What was measured:
Experiment in all cases: cell viability relative to vehicle control; higher = less cytotoxic
Conditions in all cases: 10 µM
K562 = test system: K562
Outline: (§1)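 Mutant clones made by CRISPR editing and their isogenic wild-type counterparts, from four leukaemia lines, were exposed to a single 10 µM dose of each library compound for 48 h. The supernatant was then removed and CellTiter-Glo luminescence was read. Viability was reported as percent of the on-plate vehicle control.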

MARIMO = test system: MARIMO
Outline: as §1

MOLM14 = test system: MOLM14
Outline: as §1

OCI-AML2 = test system: OCI-AML2
Outline: as §1

Row | SMILES | cell viability (K562; SRSF2 genotype: SRSF2 P95H/wt) | cell viability (K562; SRSF2 genotype: SRSF2 wt/wt) | cell viability (MARIMO; SRSF2 genotype: SRSF2 P95H/wt) | cell viability (MARIMO; SRSF2 genotype: SRSF2 wt/wt) | cell viability (MOLM14; SRSF2 genotype: SRSF2 P95H/wt) | cell viability (MOLM14; SRSF2 genotype: SRSF2 wt/wt) | cell viability (OCI-AML2; SRSF2 genotype: P95H/wt) | cell viability (OCI-AML2; SRSF2 genotype: wt/wt)
1 | CN1CCN(Cc2ccc(-c3cnc4[nH]cc(-c5ccc6[nH]ccc6c5)c4c3)cc2)CC1 | 2.18% and 1.72% | 2.36% | 0.62% | 0.44% | 0.32% | 0.4% | 0.33% | 0.41%
2 | CN(C)CCCN1c2ccccc2Sc2ccc(Cl)cc21 [Chlorpromazine HCl] | 75.5% and 73.7% | 65.6% | 40.4% | 44.1% | 40.7% | 43.7% | 25.3% | 28.6%
3 | CCN1CCC[C@H]1CNC(=O)c1cc(S(N)(=O)=O)ccc1OC [Levosulpiride (Levogastrol)] | 101% and 103% | 108% | 111% | 104% | 109% | 107% | 104% | 93.6%
4 | CN(CCOc1ccc(CC2SC(=O)NC2=O)cc1)c1ccccn1 (stereo not drawn) [Rosiglitazone maleate] | 98.8% and 97.5% | 96% | 102% | 110% | 101% | 103% | 91.5% | 107%
5 | CSCC1CN(/N=C/c2ccc([N+](=O)[O-])o2)C(=O)O1 (stereo not drawn) [Nifuratel] | 85.1% and 77.7% | 78.8% | 78.3% | 82.2% | 77% | 80.1% | 79.1% | 87.3%
6 | COc1cccc2c1C(=O)c1c(O)c3c(c(O)c1C2=O)C[C@@](O)(C(=O)CO)C[C@@H]3O[C@H]1C[C@H](N)[C@@H](O)[C@H](C)O1 [Epirubicin Hydrochloride] | 4.6% and 11.6% | 7.29% | 4.26% | 2.14% | 1.38% | 0.76% | 1.59% | 11.3%
7 | Cc1nc2n(c(=O)c1CCN1CCC(c3noc4cc(F)ccc34)CC1)CCCC2 [Risperidone (Risperdal)] | 93.6% and 101% | 93.5% | 94% | 99.2% | 100% | 98.2% | 98.8% | 99%
8 | O=C(O)C=Cc1cccc(O)c1 [3-Hydroxycinnamic acid] | 106% and 93.7% | 97.5% | 86.6% | 97.3% | 87.9% | 93.2% | 91.4% | 94.3%
9 | CCCCOc1ccc(CC(=O)NO)cc1 [Bufexamac] | 95% and 94.9% | 98.8% | 91.6% | 88.7% | 85.7% | 93.1% | 98.1% | 91.8%
10 | CCCNC(C)C(=O)Nc1c(C)csc1C(=O)OC (stereo not drawn) [Articaine HCl] | 107% and 117% | 114% | 107% | 106% | 106% | 107% | 116% | 99.9%
11 | COc1cc2ncc(-c3ccccc3)nc2cc1OC [Tyrphostin AG 1296 (AG 1296)] | 90.3% and 94.9% | 93% | 81.5% | 82.2% | 48.2% | 56% | 69.5% | 65.6%
